# Calls of active or inactive are those of the source. Unless noted, the rule behind the calls is not given here.
# Experiments:
# [1] = test system: XIP peptide (Xip251-270) binding; assay: XIP fragment 251-270 binding compounds – biochemical, small-molecule microarray, fluorescence 635/667 nm, 0.1 µg/mL protein, primary screen (AID 1182); conditions: fluorescent protein binding, 635 nm, higher = more signal, called active from +8 up or from −8 down
# XIP peptide (Xip251-270) = assay: compounds binding XIP fragment 251-270 – biochemical, small-molecule microarray, fluorescence 635/667 nm, 0.5 µg/mL protein, primary screen (AID 1183); conditions: fluorescence 635 nm, higher = more signal
# [2] = blood-stage malaria parasite viability loss – strain 3D7, DAPI fluorescence, 100 nL, primary screen (AID 1184);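 note: parasites grown inside human red blood cells in medium with human serum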; conditions: P. falciparum 3D7 growth, 3 d, higher = more signal
# [3] = biological target: Homeobox protein Hox-A13 (Mus musculus) (UniProt Q62424); assay: disruptors of Hoxa13 oligonucleotide interaction – biochemical, fluorescence polarization, labeled oligonucleotide, primary screen (AID 1185); conditions: Hoxa13:DNA binding, 15 min, higher = more signal, called active from +8 up or from −8 down
# [4] = blockers of DNA damage checkpoint Chk1 activation – imaging, HeLa, hydroxyurea, phospho-Chk1 antibody, percent positive cells, primary screen (AID 1186); conditions: hydroxyurea-induced phospho-Chk1 immunofluorescence imaging, higher = more signal
# [5] = blockers of DNA damage checkpoint Chk1 activation – imaging, HeLa, hydroxyurea, phospho-Chk1 nuclear intensity, primary screen (AID 1187); conditions: hydroxyurea-induced phospho-Chk1 immunofluorescence imaging, higher = more signal
# Homeobox protein Hox-A13 (Mus musculus), sequence (Q62424 whole entry, looked up): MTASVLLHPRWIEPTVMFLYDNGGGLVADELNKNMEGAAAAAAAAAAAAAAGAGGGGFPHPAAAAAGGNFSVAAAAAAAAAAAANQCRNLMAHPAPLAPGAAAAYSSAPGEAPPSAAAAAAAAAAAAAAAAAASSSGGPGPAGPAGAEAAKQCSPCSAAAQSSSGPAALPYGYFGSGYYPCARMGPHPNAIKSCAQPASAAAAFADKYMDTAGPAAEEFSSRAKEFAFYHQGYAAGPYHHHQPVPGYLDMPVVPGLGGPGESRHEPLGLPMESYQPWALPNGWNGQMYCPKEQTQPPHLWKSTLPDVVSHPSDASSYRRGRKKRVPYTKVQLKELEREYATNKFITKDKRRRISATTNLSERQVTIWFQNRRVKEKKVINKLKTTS
Compound,composite z-score [1],composite z-score (XIP peptide (Xip251-270)),z-score [2],z-score [3],z-score [4],z-score [5]
C=CCC(OC(C)=O)[C@@H]1[C@@H](N(Cc2ccc(-c3ccccc3)cc2)C(=O)c2ccc(C)cc2)c2cc(OCCCO)ccc2N1C(=O)Cc1ccc(OC)cc1 (some centres undefined),0.0129 (inactive),0.703,-1.18,-0.664 (inactive),-0.793 (inactive),-0.677 (inactive)
CC(C)[Si]1(C(C)C)O[C@@H](c2ccccc2)c2cc(-c3ccc(-c4ccc(Cl)c(Cl)c4)o3)nc(CCc3ccccc3)c21,-0.0577 (inactive),-1.03,0.952,-0.21 (inactive),0.0301 (inactive),-0.289 (inactive)
C=CCNC(=O)[C@H]1[C@@H]2C(=O)O[C@@H](c3ccccc3)[C@@H](c3ccccc3)N2[C@@H](c2ccc(OCCO)cc2)[C@]12C(=O)N(C(=O)OCCOC)c1ccc(C#CC3(O)CCCCCC3)cc12,0.404 (inactive),0.735,-1.91,-0.675 (inactive),-0.124 (inactive),-0.0954 (inactive)
CC(=O)NCCCC[C@@H]1NC(=O)[C@@H]2C[C@H](C(=O)NCCCCCC[N+](C)(C)C)[C@H](c3cccc(OCCO)c3)N2C1=O,1.52 (inactive),0.345,0.129,-4.94 (inactive),-0.502 (inactive),-0.0493 (inactive)
CC1CC/C=C\[C@H]2OC34C=CCN(c5ccc6ccccc6c5)C(=O)[C@H]3N(CCCCCO)C(=O)[C@@H]4C2C(=O)O1 (some centres undefined),1.37 (inactive),-0.165,-0.0643,-6.06 (inactive),0.549 (inactive),-0.382 (inactive)
C=CCN1Cc2ccccc2C[C@@]2(COC(c3ccc(OCCCO)cc3)=N2)C1=O,0.415 (inactive),0.793,-1.85,-3.96 (inactive),-0.221 (inactive),-0.208 (inactive)
CC(C)C(CO)N1C(=O)[C@@H]2[C@H]3C(=O)OCC=C[C@H]3OC23C=CCN(c2ccc4ccccc4c2)C(=O)[C@@H]13 (some centres undefined),0.0164 (inactive),-0.525,-0.279,-3.29 (inactive),0.207 (inactive),0.426 (inactive)
O=C(CS)NCCCCCNC(=O)[C@H]1C[C@H]2C(=O)N[C@@H](Cc3ccccc3)C(=O)N2[C@H]1c1cccc(OCCO)c1,0.296 (inactive),0.812,0.0332,-2.76 (inactive),0.0034 (inactive),0.483 (inactive)
C=C[C@H](C)[C@H](OC(=O)Nc1ccc(OC)cc1)c1ccc(O)c2ccccc12,0.79 (inactive),-0.147,-0.767,-4.27 (inactive),-0.33 (inactive),-0.382 (inactive)
O=C1C2C=CC(C(O)c3ccc(Br)cc3)N(n3cnnc3)C2C(=O)N1Cc1ccccc1 (centres undefined),0.568 (inactive),0.76,-0.084,0.314 (inactive),-0.47 (inactive),-0.618 (inactive)
Oc1ccc2cc[n+](Cc3cccc(OC(F)(F)F)c3)cc2c1,0.143 (inactive),0.558,0.233,-3.08 (inactive),-0.208 (inactive),-0.16 (inactive)
CC(C)[C@H]1COC(=O)N1C(=O)[C@H]1[C@@H](c2ccccc2)N(c2ccccc2)O[C@@H]1C,0.223 (inactive),0.267,0.0321,-3.46 (inactive),-0.965 (inactive),-1.2 (inactive)
[N-]=[N+]=Nc1ccccc1[C@@H]1OC(c2ccc(OCCCO)cc2)=N[C@]1(CCS(=O)(=O)c1ccccc1)C(=O)O,0.97 (inactive),0.727,-1.19,-4.69 (inactive),-0.273 (inactive),-0.0293 (inactive)
COc1cc(CO)cc(I)c1O[C@H]1C=C(C(=O)NCCO)C[C@@H](N(CCc2cccc(F)c2)C(=O)CCC2CCCC2)[C@@H]1O,0.131 (inactive),0.65,-2.18,-6.89 (inactive),0.624 (inactive),0.824 (inactive)
COc1ccc(C(O)C2C=CC3C(=O)N(c4ccccc4)C(=O)C3N2Nc2ccccc2)c2ccccc12 (centres undefined),2.31 (inactive),0.573,-0.182,-1.28 (inactive),-0.0153 (inactive),-0.861 (inactive)
Cc1ccccc1/C=C/C=O,0.958 (inactive),0.532,-0.198,-0.848 (inactive),0.133 (inactive),0.0525 (inactive)
CCOC(=O)C[C@H]1[C@H](OC(=O)c2ccc(C(=O)c3ccccc3)cc2)[C@@H](NC(=O)c2ccc3ccccc3n2)c2cc(OCCCO)ccc2N1C(=O)c1ccc2ccccc2n1,0.545 (inactive),0.613,-2.55,-2.61 (inactive),0.226 (inactive),0.194 (inactive)

Compound,composite z-score [1],composite z-score (XIP peptide (Xip251-270)),z-score [2],z-score [3],z-score [4],z-score [5]
COC(=O)[C@@]1(Cc2ccc(F)cc2)[C@H]2c3cc(C(=O)N(C)C)n(CCCNc4ccc(C(F)(F)F)cc4Cl)c3C[C@H]2CN1C(=O)c1ccccc1,0.915 (inactive),0.557,-1.39,-0.925 (inactive),0.456 (inactive),-0.225 (inactive)
O=C(NCc1ccccc1)[C@@H]1c2ccccc2C(=O)N(C2CCCCC2)[C@H]1c1ccc(CO)cc1,0.81 (inactive),0.732,-0.667,-2.81 (inactive),-0.13 (inactive),-0.296 (inactive)
CC(C)OC(=O)C1=CCC(c2cccc(Cl)c2)O1 (centres undefined),0.0142 (inactive),0.677,-1.39,-0.554 (inactive),0.147 (inactive),0.0282 (inactive)
COc1c(C)cc(-c2cc3c(c(-c4ccccc4)n2)[Si](C(C)C)(C(C)C)O[C@H]3c2ccccc2)cc1C,0.648 (inactive),-0.029,-2.88,-0.742 (inactive),-0.59 (inactive),-0.492 (inactive)
CCN(CC)c1ccc(N2CC=CC34O[C@@H]5/C=C\CCC(C)OC(=O)C5[C@H]3C(=O)N(CCCCCCO)[C@@H]4C2=O)cc1 (some centres undefined),0.76 (inactive),-0.0479,0.816,-5.99 (inactive),-0.632 (inactive),-0.767 (inactive)
O=C1C2C=CC(C(O)c3ccc(-c4ccccc4)s3)N(Nc3ccccc3F)C2C(=O)N1c1ccccc1 (centres undefined),0.251 (inactive),0.734,-0.531,0.151 (inactive),0.184 (inactive),0.414 (inactive)
COCC1=C([C@H](O)CCc2ccccc2)[C@H](CO)[C@@H]2C(=O)N(Cc3ccccc3)C(=O)[C@@H]2C1,-0.0534 (inactive),0.155,-0.54,-5.17 (inactive),-0.955 (inactive),-0.946 (inactive)
O=C1C2C=CC(C(O)CCc3ccccc3)N(Nc3ccccc3)C2C(=O)N1c1ccccc1 (centres undefined),0.792 (inactive),0.802,-0.467,-3.23 (inactive),0.684 (inactive),0.448 (inactive)
O=C1O[C@@H](c2ccccc2)[C@@H](c2ccccc2)N2[C@@H](c3ccccc3OCCO)[C@]3(C(=O)Nc4ccc(C#CC5(O)CCCCCC5)cc43)[C@@H](C(=O)NC[C@H](O)c3ccccc3)[C@H]12,0.487 (inactive),0.76,-1.96,-2.71 (inactive),-0.213 (inactive),0.0361 (inactive)
COCCCNC(=O)[C@]1(Cc2ccccc2N=[N+]=[N-])N=C(c2ccc(OCCCO)cc2)O[C@@H]1c1ccccc1CN=[N+]=[N-],0.0423 (inactive),0.758,-2.21,-0.242 (inactive),-0.659 (inactive),-0.443 (inactive)
O=C1OCCC=C[C@H]2OC34C=CCN(CCN5CCOCC5)C(=O)[C@H]3N(CCO)C(=O)[C@@H]4C12 (some centres undefined),0.134 (inactive),0.0053,0.0863,-5.81 (inactive),-0.492 (inactive),-0.757 (inactive)
C=C(CCCC)/C(=C/C[C@H](OC(C)=O)c1ccc(CO)o1)c1cc(C(=O)OC)ccc1OC,0.485 (inactive),0.73,-1.52,-4.44 (inactive),-0.92 (inactive),-0.469 (inactive)
Cc1c(NC(=O)/C(C#N)=C/C=C/c2ccccc2)c(=O)n(-c2ccccc2)n1C,-0.3 (inactive),0.559,-0.582,-1.5 (inactive),0.062 (inactive),0.214 (inactive)
O=C1C[C@@](C(=O)O)(c2ccc([N+](=O)[O-])cc2)[C@@H](c2ccc(CO)cc2I)N1CC12CC3CC(CC(C3)C1)C2,0.862 (inactive),0.771,-1.92,-5.13 (inactive),0.288 (inactive),0.285 (inactive)
COCCOC(=O)N1C(=O)[C@@]2(c3cc(C#CCCO)ccc31)[C@H](C(=O)NC[C@H](O)c1ccccc1)[C@H]1C(=O)O[C@H](c3ccccc3)[C@H](c3ccccc3)N1[C@@H]2c1ccc(OCCO)cc1,-0.0001 (inactive),0.577,-1.99,-1.64 (inactive),0.0945 (inactive),0.298 (inactive)
O=c1cccc(-c2cccc3ccccc23)o1,-0.738 (inactive),0.454,-0.796,-1.69 (inactive),-0.715 (inactive),-1.06 (inactive)
O=C1[C@H]2C=C(Br)[C@H](C[C@@H]2OCCOCCO)[C@@]12CO2,-0.0844 (inactive),0.798,-0.334,-0.559 (inactive),-0.051 (inactive),-0.0596 (inactive)
